Experiment [1] can be described thus: Cell Viability - LYMP2-020 (AID 986).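 Note: series mostly up to about 92 µM; cells exposed to compound for 24 h at 37 °C; plate controls were DMSO only for no effect and tetraoctylammonium bromide at 92 µM for full effect; nearly all actives have a fitted effect of over 55% in size.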 The essentials:
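Seed 2500 cells per well and incubate 5 hr at 37 C. Add compounds at a concentration series and incubate 24 hr at 37 C. Add CellTiter-Glo, wait 30 min at RT, read luminescence, and fit a Hill curve for AC50.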

Experiment [2] can be described thus: Cell Viability - LYMP2-022 (AID 987).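 Note: 0% = DMSO alone and full effect = tetraoctylammonium bromide at 92 µM; nearly all actives have a fitted effect of over 55% in size.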 The essentials:
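Cells were seeded at 2500 per well, rested 5 hr at 37 C, and treated with titrated compounds for 24 hr at 37 C. Cellular ATP was then quantified by luciferase luminescence, and AC50 values were derived from Hill-modelled concentration-response curves.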

Experiment [3] can be described thus: Cell Viability - LYMP2-024 (AID 988).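 Note: plate controls were DMSO only for no effect and 92 µM tetraoctylammonium bromide for full effect; nearly all actives have a fitted effect of over 60% in size.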 The method, boiled down: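 qHTS cytotoxicity, human lymphoblastoid line, complete medium; 24 h cpd treatment, 37 C; CellTiter-Glo ATP luminescence readout; tetraoctylammonium bromide positive control; AC50 via Hill fit.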
Experiment [4] is described as follows: Cell Viability - LYMP1-002 - Assay at 24 hr (AID 993). Note: % is set by controls: 0 for no effect and ±100 for the full control effect. The essentials:
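Acute toxicity is measured as concentration-dependent loss of cellular ATP in a human lymphoblastoid line (Coriell LYMP1-002) after 24 h treatment in complete medium. ATP is quantified by luciferase luminescence and AC50 derived by Hill modelling.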

Experiment [5] can be described thus: Cell Viability - LYMP1-002 - Assay at 40 hr (AID 994).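 Note: 0% = DMSO only and full inhibition = 92 µM tetraoctylammonium bromide; nearly all actives have a fitted effect of over 60% in size.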 The method, boiled down: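 Cells are plated at 2500 per well and rested 5 hr at 37 C. Compounds are added and incubated 40 hr at 37 C. CellTiter-Glo reagent is added for 30 min at room temperature before luminescence is read.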
The target in experiment [6] is Glucocorticoid receptor (Homo sapiens) (UniProt P04150). The experiment can be described thus: qHTS assay for small molecule agonists of glucocorticoid receptor signaling (AID 588532; active = well fitted curve in the direction sought with a large enough effect in the signal ratio, with a control signal flat; the % refers to the signal ratio;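 note: 100% = dexamethasone at 0.1 µM and 0% = DMSO only wells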). The conditions noted are these: HeLa MMTV-bla, beta-lactamase ratio, agonist, 18 h; stronger effect = higher value; percent of dexamethasone control, DMSO zero. The essentials: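 MMTV-bla HeLa, beta-lactamase reporter; medium with 1% charcoal/dextran-stripped FBS; cpds up to 92 uM, 18 h, 37 C; CCF4 readout 460/530 nm; Hill fit → EC50, efficacy vs 0.1 uM dexamethasone = 100%.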
A general note: qHTS replaces the single test concentration by a dilution series.

Experiment [7] in a line: qHTS assay for small molecule antagonists of peroxisome proliferator-activated receptor delta signaling (AID 588535; active = well fitted inhibition curve with a large enough effect in the signal ratio, with a control signal flat, not every such curve was filed as active; the % refers to the signal ratio;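 for max response: cells co-treated with a PPAR-delta agonist as stimulator during compound exposure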). The conditions noted are these: HEK293T PPARd-UAS-bla, beta-lactamase FRET ratio, 18 h; 460 nm channel. The method, boiled down:
(§1)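 Inhibition of PPAR-delta response element-driven beta-lactamase expression is measured in HEK293T cells exposed to a compound titration series for 18 hrs at 37 C. Half-maximal inhibition comes from Hill equation fitting.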

Experiment [8] has as its target Peroxisome proliferator-activated receptor delta (Homo sapiens) (UniProt Q03181). The experiment is described as above. The method, boiled down:
as §1

Experiment [9] has as its target Vitamin D3 receptor (Homo sapiens) (UniProt P11473). Description: qHTS assay for small molecule antagonists of vitamin D receptor signaling (AID 588541; calls by dose curve;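 note: receptor activated by calcitriol during compound treatment; series mostly up to about 77 µM; % is set by controls: 0 for no effect and ±100 for the full control effect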). The essentials:
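VDR-UAS-bla HEK293T cells (2000/well, 2% charcoal-stripped FBS) were treated with titrated compounds plus 1-alpha,25-dihydroxyvitamin D3 (50 nM or 3 nM final) for 16 h at 37 C. CCF4 beta-lactamase fluorescence was read; Hill fits gave IC50.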

Experiment [10] has the same target. Description: qHTS assay for small molecule agonists of vitamin D receptor signaling (AID 588543; calls by dose curve;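 note: 0% = DMSO basal and 100% = reference agonist control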). The method, boiled down: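 β-lactamase reporter, VDR-UAS-bla HEK293T, agonist mode. Cells plated 5 h at 37 °C, compound titration 16 h at 37 °C, CCF4 dye 2 h RT, ratio 460/530 nm. Hill fit → EC50, efficacy vs 50 nM 1α,25-(OH)2D3.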
Experiment [11] can be described thus: Cell Viability - LYMP2-026 (AID 989).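 Note: cells exposed to compound for 24 h at 37 °C; % is set by controls: 0 for no effect and ±100 for the full control effect; nearly all actives have a fitted effect of over 50% in size.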 The essentials: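 Cells are seeded at 2500 per well and held 5 hr at 37 C. Compounds are added in concentration series for 24 hr, then CellTiter-Glo reagent is applied and luminescence read.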
For experiment [12], the target named is Bile acid receptor (Homo sapiens) (UniProt Q96RI1). The experiment can be described thus: qHTS assay for small molecule antagonists of farnesoid X receptor signaling (AID 588526; calls by dose curve; note: % is set by controls: 0 for no effect and ±100 for the full control effect). The method, boiled down: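 Concentration-response titrations were fitted to the Hill equation for half-maximal inhibition and maximal response, with data normalised to 50 uM chenodeoxycholic acid and DMSO control wells. Cells: FXR-UAS-bla HEK293T, dialyzed FBS.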

The target in experiment [13] is Glucocorticoid receptor (Homo sapiens) (UniProt P04150). Description: qHTS assay for small molecule antagonists of glucocorticoid receptor signaling (AID 588533; active = well fitted inhibition curve with a large enough effect in the signal ratio, with a control signal flat, not every such curve was filed as active; the % refers to the signal ratio;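 note: cells stimulated with 2 nM dexamethasone as agonist; % is set by controls: 0 for no effect and ±100 for the full control effect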). The method, boiled down:
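Antagonist-mode qHTS: compound titrations added to GRE-bla HeLa cells, then dexamethasone 2 nM final; 18 h, 37 C. CCF4 FRET fluorescence normalized to dexamethasone and DMSO; IC50 from Hill fit.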

The target in experiment [14] is Peroxisome proliferator-activated receptor gamma (Homo sapiens) (UniProt P37231). The experiment can be described thus: qHTS assay for small molecule agonists of peroxisome proliferator-activated receptor gamma signaling (AID 588536; active = well fitted curve in the direction sought with a large enough effect in the signal ratio, with a control signal flat, not every such curve was filed as active; the % refers to the signal ratio;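 note: 0% = DMSO basal wells and 100% = rosiglitazone at 2 µM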). The essentials: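 This is an agonist-mode beta-lactamase reporter assay in HEK293 PPAR-gamma-UAS-bla cells with 1% charcoal/dextran FBS. Compound titrations ran 16 h at 37 C before CCF4 detection. EC50 and efficacy are Hill fits scaled to 2 uM rosiglitazone (100%) and DMSO basal.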

For experiment [15], the target named is Estrogen receptor (Homo sapiens) (UniProt P03372). Description: qHTS assay for small molecule antagonists of estrogen receptor alpha signaling (AID 588513; active = well fitted curve in the direction sought with a large enough effect in the signal ratio, with a control signal flat, not every such curve was filed as active; the % refers to the signal ratio; note: % is set by controls: 0 for no effect and ±100 for the full control effect). The method, boiled down:
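Beta-lactamase reporter, antagonist mode, HEK 293 GripTite cells; 0.5nM E2 stimulus, 18 h, 37 C; CCF4 dye 2 h RT; fluorescence. IC50 and efficacy from Hill fits, normalized to E2 and DMSO.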

For experiment [16] the target is unchanged. Description: qHTS assay for small molecule agonists of estrogen receptor alpha signaling (AID 588514; calls by dose curve;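 note: 0% = vehicle only and 100% = reference agonist; nearly all actives have a fitted effect of over 70% in size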). The method, boiled down: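 Efficacy is expressed against 20 nM 17-beta-estradiol (100%) and DMSO basal (0%); EC50 from Hill equation. Assay: beta-lactamase reporter in ER-alpha-UAS-bla HEK 293 cells, 18 h compound incubation, CCF4 detection.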
The target in experiment [17] is Androgen receptor (Homo sapiens) (UniProt P10275). The experiment can be described thus: qHTS assay for small molecule agonists of androgen receptor signaling (AID 588515; active = well fitted curve in the direction sought with a large enough effect in the signal ratio, with a control signal flat; the % refers to the signal ratio; note: % is set by controls: 0 for no effect and ±100 for the full control effect). The conditions noted are these: AR-UAS-bla HEK293, beta-lactamase ratio, agonist 16 h; stronger effect = higher value. The method, boiled down: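 Stimulation of an AR-responsive β-lactamase reporter in GripTite HEK293 cells was measured after 16 h compound exposure at 37 °C, via CCF4 fluorescence after 2 h RT. EC50 from Hill fits, normalized to R1881 at 30 nM.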

Experiment [18] concerns the target Peroxisome proliferator-activated receptor gamma (Homo sapiens) (UniProt P37231). Description: qHTS assay for small molecule antagonists of peroxisome proliferator-activated receptor gamma signaling (AID 588537; active = well fitted inhibition curve with a large enough effect in the signal ratio, with a control signal flat, not every such curve was filed as active; the % refers to the signal ratio;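 note: reporter cells co-stimulated with 50 nM rosiglitazone agonist during compound treatment; % of control where 0% means no effect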). The essentials: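 Compounds are tested as concentration series for inhibition of rosiglitazone-driven (50 nM) reporter expression in GeneBLAzer PPAR-gamma-UAS-bla HEK293 cells. After 16 h at 37 C, CCF4 substrate is added for 2 h at room temperature and blue/green fluorescence is measured.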

Experiment [19] addresses Androgen receptor (Homo sapiens) (UniProt P10275). The experiment can be described thus: qHTS assay for small molecule antagonists of androgen receptor signaling (AID 588516; active = well fitted curve in the direction sought with a large enough effect in the signal ratio, with a control signal flat, not every such curve was filed as active; the % refers to the signal ratio; note: % is set by controls: 0 for no effect and ±100 for the full control effect). The essentials: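 HEK293 AR-UAS-bla cells, 10% dialyzed FBS medium; cpd titration + R1881 10 nM final, 16 h 37 C; CCF4 2 h RT; FRET ratio; IC50/efficacy via Hill fit.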

Records with an inconclusive call do not appear. Activity calls are given as the source filed them. Unless noted, calls come from the whole dose curve; as a rule, active = well fitted cell-killing curve with a large enough effect; inconclusive = small, poorly fitted or top-dose-only effect; inactive = flat fitted curve, though single readings scatter.

Data on 9 compounds can be found in PubChem BioAssay (NCATS).

Chain of Peroxisome proliferator-activated receptor gamma (Homo sapiens) (P37231 whole entry, looked up): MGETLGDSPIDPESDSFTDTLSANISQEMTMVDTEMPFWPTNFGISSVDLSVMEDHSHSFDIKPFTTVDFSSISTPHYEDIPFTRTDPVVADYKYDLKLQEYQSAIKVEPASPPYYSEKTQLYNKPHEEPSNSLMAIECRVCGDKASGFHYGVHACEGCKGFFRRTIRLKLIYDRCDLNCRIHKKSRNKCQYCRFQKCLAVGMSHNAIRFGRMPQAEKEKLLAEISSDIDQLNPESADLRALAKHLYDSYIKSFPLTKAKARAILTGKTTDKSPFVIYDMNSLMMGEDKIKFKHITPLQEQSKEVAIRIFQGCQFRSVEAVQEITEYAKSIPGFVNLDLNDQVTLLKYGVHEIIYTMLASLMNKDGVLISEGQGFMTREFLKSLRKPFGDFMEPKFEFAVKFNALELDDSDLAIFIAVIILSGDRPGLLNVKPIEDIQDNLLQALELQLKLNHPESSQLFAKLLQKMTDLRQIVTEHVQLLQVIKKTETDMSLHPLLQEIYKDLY
Chain of Glucocorticoid receptor (Homo sapiens) (P04150 whole entry, looked up): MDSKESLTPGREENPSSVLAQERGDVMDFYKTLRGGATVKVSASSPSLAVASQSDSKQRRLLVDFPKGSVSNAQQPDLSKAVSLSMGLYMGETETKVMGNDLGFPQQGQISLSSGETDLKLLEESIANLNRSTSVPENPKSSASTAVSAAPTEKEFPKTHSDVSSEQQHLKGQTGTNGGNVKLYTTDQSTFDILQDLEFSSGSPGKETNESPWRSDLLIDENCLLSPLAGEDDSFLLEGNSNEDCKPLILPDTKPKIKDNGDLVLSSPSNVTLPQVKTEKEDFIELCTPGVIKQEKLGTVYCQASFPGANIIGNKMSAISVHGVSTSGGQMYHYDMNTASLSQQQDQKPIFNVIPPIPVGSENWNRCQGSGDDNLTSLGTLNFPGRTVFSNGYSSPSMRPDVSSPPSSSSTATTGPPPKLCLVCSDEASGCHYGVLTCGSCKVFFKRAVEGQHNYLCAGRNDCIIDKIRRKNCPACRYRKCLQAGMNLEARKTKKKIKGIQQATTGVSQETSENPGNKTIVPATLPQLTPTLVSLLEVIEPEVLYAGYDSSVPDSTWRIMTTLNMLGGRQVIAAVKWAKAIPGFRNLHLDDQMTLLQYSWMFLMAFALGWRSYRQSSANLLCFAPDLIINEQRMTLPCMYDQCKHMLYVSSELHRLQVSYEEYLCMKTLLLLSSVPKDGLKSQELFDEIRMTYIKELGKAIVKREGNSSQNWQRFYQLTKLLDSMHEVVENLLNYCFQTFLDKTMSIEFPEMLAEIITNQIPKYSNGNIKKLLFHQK
Chain of Vitamin D3 receptor (Homo sapiens) (P11473 whole entry, looked up): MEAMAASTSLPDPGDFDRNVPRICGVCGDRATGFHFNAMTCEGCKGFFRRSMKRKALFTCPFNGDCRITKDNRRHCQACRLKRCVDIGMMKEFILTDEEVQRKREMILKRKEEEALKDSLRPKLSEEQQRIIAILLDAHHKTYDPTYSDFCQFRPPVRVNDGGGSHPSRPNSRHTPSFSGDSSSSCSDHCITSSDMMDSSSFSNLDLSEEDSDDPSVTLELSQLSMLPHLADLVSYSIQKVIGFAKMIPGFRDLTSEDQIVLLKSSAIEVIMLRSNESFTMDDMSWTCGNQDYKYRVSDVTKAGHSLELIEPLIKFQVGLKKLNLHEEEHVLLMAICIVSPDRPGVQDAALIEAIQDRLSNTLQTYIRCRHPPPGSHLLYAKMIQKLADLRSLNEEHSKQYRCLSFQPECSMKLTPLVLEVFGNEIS
Chain of Bile acid receptor (Homo sapiens) (Q96RI1 whole entry, looked up): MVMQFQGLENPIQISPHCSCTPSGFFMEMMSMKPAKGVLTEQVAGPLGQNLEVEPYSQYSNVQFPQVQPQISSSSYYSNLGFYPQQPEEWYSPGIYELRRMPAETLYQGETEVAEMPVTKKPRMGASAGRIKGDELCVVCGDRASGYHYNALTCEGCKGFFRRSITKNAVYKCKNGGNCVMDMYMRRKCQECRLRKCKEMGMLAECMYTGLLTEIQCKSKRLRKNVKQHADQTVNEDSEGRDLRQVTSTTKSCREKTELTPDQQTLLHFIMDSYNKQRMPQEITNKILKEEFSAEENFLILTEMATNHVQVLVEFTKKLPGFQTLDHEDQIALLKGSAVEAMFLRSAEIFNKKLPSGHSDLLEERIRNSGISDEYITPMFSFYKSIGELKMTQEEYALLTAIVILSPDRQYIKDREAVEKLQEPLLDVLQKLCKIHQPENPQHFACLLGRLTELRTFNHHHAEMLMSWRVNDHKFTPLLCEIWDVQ
Chain of Androgen receptor (Homo sapiens) (P10275 whole entry, looked up): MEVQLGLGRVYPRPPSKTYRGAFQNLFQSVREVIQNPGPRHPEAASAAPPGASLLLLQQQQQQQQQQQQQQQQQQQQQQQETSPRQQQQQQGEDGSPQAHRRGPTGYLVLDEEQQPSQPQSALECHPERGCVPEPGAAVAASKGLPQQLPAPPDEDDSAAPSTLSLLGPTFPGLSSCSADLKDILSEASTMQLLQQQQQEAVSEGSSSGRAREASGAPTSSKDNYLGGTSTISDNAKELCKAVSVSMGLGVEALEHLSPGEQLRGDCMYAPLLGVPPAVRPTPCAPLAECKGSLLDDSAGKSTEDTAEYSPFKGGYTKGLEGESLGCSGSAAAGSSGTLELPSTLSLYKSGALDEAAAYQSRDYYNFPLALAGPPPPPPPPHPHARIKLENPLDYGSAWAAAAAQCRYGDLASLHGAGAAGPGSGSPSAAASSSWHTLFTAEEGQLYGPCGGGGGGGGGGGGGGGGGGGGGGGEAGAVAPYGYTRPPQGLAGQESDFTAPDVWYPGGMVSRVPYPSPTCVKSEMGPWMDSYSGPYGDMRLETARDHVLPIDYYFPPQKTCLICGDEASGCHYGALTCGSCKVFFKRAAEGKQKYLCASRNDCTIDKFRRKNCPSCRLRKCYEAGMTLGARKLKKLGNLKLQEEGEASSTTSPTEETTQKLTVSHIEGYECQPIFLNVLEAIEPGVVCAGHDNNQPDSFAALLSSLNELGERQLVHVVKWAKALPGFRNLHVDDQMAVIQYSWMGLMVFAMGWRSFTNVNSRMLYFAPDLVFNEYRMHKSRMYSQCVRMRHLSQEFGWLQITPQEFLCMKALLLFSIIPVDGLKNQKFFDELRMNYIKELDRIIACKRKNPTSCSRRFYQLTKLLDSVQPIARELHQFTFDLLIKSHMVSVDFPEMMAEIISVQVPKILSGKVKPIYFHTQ
Chain of Peroxisome proliferator-activated receptor delta (Homo sapiens) (Q03181 whole entry, looked up): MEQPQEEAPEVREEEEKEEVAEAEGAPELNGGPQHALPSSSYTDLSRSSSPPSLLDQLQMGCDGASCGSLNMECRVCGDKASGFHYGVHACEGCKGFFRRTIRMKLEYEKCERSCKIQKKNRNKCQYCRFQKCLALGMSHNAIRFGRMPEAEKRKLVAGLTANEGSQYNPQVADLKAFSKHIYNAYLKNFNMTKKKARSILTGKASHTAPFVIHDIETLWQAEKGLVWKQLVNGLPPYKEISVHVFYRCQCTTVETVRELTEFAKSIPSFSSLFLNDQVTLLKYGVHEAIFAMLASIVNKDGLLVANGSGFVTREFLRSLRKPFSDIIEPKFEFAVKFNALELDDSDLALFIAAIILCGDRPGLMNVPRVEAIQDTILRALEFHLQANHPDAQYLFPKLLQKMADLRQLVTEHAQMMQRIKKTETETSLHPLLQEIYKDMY
Chain of Estrogen receptor (Homo sapiens) (P03372 whole entry, looked up): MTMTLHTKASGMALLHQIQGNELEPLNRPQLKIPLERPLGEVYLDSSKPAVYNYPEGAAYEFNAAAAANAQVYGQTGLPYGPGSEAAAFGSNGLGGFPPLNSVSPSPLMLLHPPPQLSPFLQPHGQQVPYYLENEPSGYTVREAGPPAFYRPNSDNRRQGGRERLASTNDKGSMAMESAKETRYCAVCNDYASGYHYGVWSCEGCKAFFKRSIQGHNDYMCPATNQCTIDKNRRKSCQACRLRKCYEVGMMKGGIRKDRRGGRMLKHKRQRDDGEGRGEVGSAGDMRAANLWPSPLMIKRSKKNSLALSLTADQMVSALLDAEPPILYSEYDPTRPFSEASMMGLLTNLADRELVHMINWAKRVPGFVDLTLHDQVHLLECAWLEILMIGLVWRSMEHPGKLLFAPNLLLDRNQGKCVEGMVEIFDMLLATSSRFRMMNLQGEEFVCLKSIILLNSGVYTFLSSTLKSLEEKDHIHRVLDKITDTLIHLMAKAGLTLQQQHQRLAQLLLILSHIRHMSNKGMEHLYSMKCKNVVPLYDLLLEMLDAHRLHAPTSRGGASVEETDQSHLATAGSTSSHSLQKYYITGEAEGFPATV

Turning to `CCCC=O`, the Potency entry in experiment [1], in experiment [2], in experiment [3], in experiment [4], in experiment [5] and in experiment [8] was “inactive” throughout. The activation in experiment [6] was -2.2% (inactive). Besides, in experiment [7], the max response was 10.5%. In addition, the outcome in [9] and in [10] was inactive.

Take `CCOCCO`: the Potency entry in [1], in experiment [2], in experiment [3], in experiment [4] and in [5] was “inactive” throughout. Further, the result in [11], in experiment [12], in [13], in experiment [14], in experiment [9] and in [10] was inactive. Besides, the activation in experiment [6] was -1.34% (inactive).

For the compound `Cc1cc(C)cc(N)c1`, the Potency entry in experiment [1], in experiment [2], in [3], in [4], in experiment [5] and in experiment [16] was “inactive” each time. The Potency entry in [8] is “inactive”. For the same compound, the compound was called inactive in experiment [11], in experiment [15], in [12], in experiment [13], in [18] and in experiment [9]. For the same compound, the compound was called inactive in experiment [10]. The activation in [17] was 2.27% (inactive); in experiment [6] it was -0.353% (inactive). The max response in [7] is -0.443%.

For the compound `CC(C)=C1CCC(C)CC1=O` (stereo not drawn), the Potency entry in [1], in experiment [2], in experiment [3], in experiment [4], in [5] and in experiment [16] was “inactive” each time. In experiment [8], the Potency result was “inactive”. The compound was classed as inactive in [11], in experiment [15], in experiment [13], in experiment [14], in experiment [18] and in experiment [9]. In experiment [10], the compound was called inactive. In experiment [6], the activation is -0.919% (inactive). The max response in experiment [7] was -8.22%.

For the compound `O=Cc1ccc(Cl)cc1`, the Potency entry in experiment [1], in experiment [2], in experiment [3], in [4], in experiment [5] and in experiment [8] was “inactive” throughout. The compound was called inactive in experiment [11], in experiment [19], in experiment [14], in experiment [18], in [9] and in experiment [10]. For the same compound, in experiment [17], the activation was -1.22% (inactive). In experiment [7], the max response was found to be 7.54%.

For `O=C1OC(=O)c2cc([N+](=O)[O-])ccc21`, the Potency entry in experiment [1], in experiment [2], in experiment [3], in [4], in experiment [5] and in experiment [16] was “inactive” in each case. Besides, the call in experiment [11], in experiment [15], in experiment [13], in experiment [14], in [18] and in experiment [9] was inactive. Further, the result in [10] was inactive. Besides, the activation in experiment [6] is 5.66% (inactive). In addition, the max response in [7] amounted to 9.55%.

Consider `C=C(C)C(=O)OCC(C)C`, for which the Potency result in experiment [1], in experiment [2], in experiment [3], in experiment [4], in experiment [5] and in experiment [16] was “inactive” each time. Further, in experiment [8], the Potency entry is “inactive”. Also, the compound was classed as inactive in experiment [11], in [15], in experiment [12], in [9] and in experiment [10]. Further, the max response in experiment [7] is -19.3%.

As for `CC(=O)c1ccc([N+](=O)[O-])cc1`, the Potency result in [1], in experiment [2], in [3], in experiment [4] and in experiment [5] was “inactive” throughout. For the same compound, the result in experiment [11], in experiment [13], in experiment [14], in experiment [9] and in experiment [10] was inactive. The max response in [7] was 10.4%.

Consider `Cc1c(N)cccc1N`, for which the Potency result in [1], in [2], in experiment [3], in experiment [4] and in experiment [5] was “inactive” in each case. For the same compound, the result in experiment [11], in experiment [9] and in experiment [10] was inactive. For the same compound, the activation in experiment [6] is -2.97% (inactive). Also, in [7], the max response is -12.4%.
